Structures can show the parent of a compound that is named as a salt. ± gives the standard deviation of the averaged measurements.
How the values were obtained:
Assay in all cases: growth (OD600 after 10 h); higher = more growth (less inhibition)
[1] = tested on: E. coli TESEC Alr+ wild-type control; conditions: compound 0.1 mM; raw OD600 reference: median of DMSO wells 0.241, cell-free background 0.041
Procedure: (§1)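 TESEC Mtb Alr E. coli, or the Alr+ wild-type control, in 384-well plates with Prestwick library compounds at 0.1 mM and 1% DMSO, across arabinose induction levels of 1E3 to 1E7 nM. Growth is read as OD600 after 10 h at 37 °C in triplicate biological replicates.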

E. coli TESEC Mtb Alr [2] = conditions: compound 0.1 mM
Procedure: as §1

E. coli TESEC Mtb Asd = conditions: compound 0.1 mM
Procedure: (§2)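 TESEC E. coli strains in which the native enzyme is deleted and replaced by arabinose-inducible Mtb Asd, DapB, CysH or TrpD, each grown in its selective medium. Strains were screened against the Prestwick library at 0.1 mM and 1% DMSO in 384-well format at low and high arabinose induction. Growth is read as OD600 after 10 h in triplicate.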

E. coli TESEC Mtb DapB = conditions: compound 0.1 mM
Procedure: as §2

[3] = tested on: E. coli TESEC Alr+ wild-type control; conditions: compound 0.1 mM; raw OD600 reference: median of DMSO wells 0.49, cell-free background 0.052
Procedure: (§3)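 TESEC Mtb Alr E. coli (ΔaraC ΔtolC ΔentC Δalr ΔdadX, arabinose-inducible Mtb Alr) or the Alr+ wild-type control strain, grown in defined M9-fructose medium without D-alanine in 96-well plates with Prestwick library compounds at 0.1 mM and 1% DMSO. Low Alr induction is 0.1 µM arabinose and high induction is 10 mM arabinose.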

E. coli TESEC Mtb Alr [4] = conditions: compound 0.1 mM; remark: listed apart in the source
Procedure: as §3

[5] = arabinose 1000 nM, raw OD600 reference: median of DMSO wells 0.294, cell-free background 0.041
[6] = arabinose 10000 nM, raw OD600 reference: median of DMSO wells 0.264, cell-free background 0.041
[7] = arabinose 100000 nM, raw OD600 reference: median of DMSO wells 0.201, cell-free background 0.041
[8] = arabinose 1000000 nM, raw OD600 reference: median of DMSO wells 0.193, cell-free background 0.041
[9] = arabinose 10000000 nM, raw OD600 reference: median of DMSO wells 0.146, cell-free background 0.041
[10] = arabinose induction (level): High, raw OD600 reference: median of DMSO wells 0.331, cell-free background 0.041
[11] = arabinose induction (level): Low, raw OD600 reference: median of DMSO wells 0.417, cell-free background 0.041
[12] = arabinose induction (level): High, raw OD600 reference: median of DMSO wells […], cell-free background 0.041
[13] = arabinose induction (level): Low, raw OD600 reference: median of DMSO wells 0.227, cell-free background 0.041
[14] = arabinose 100 nM, raw OD600 reference: median of DMSO wells 0.413, cell-free background 0.052
[15] = arabinose 10000000 nM, raw OD600 reference: median of DMSO wells […], cell-free background 0.052

Compound | growth [1] | growth (E. coli TESEC Mtb Alr [2]; [5]) | growth (E. coli TESEC Mtb Alr [2]; [6]) | growth (E. coli TESEC Mtb Alr [2]; [7]) | growth (E. coli TESEC Mtb Alr [2]; [8]) | growth (E. coli TESEC Mtb Alr [2]; [9]) | growth (E. coli TESEC Mtb Asd; [10]) | growth (E. coli TESEC Mtb Asd; [11]) | growth (E. coli TESEC Mtb DapB; [12]) | growth (E. coli TESEC Mtb DapB; [13]) | growth [3] | growth (E. coli TESEC Mtb Alr [4]; [14]) | growth (E. coli TESEC Mtb Alr [4]; [15])
O=C1OCCN1/N=C/c1ccc([N+](=O)[O-])o1 [Furazolidone] | 0.0406 ± 0.0001 | 0.041 ± 0.00078 | 0.04053 ± 0.00021 | 0.0418 ± 0.00065 | 0.03987 ± 0.00012 | 0.0412 ± 0.0008 | 0.056 ± 0.0037 | 0.0561 ± 0.0034 | 0.114 ± 0.0074 | 0.112 ± 0.012 | 0.05247 ± 0.00031 | 0.0572 ± 0.0027 | 0.05093 ± 0.00032
CN1CCN2c3ncccc3Cc3ccccc3C2C1 (stereo unspecified) [Mirtazapine] | 0.217 ± 0.0068 | 0.281 ± 0.0088 | 0.2774 ± 0.0027 | 0.225 ± 0.025 | 0.182 ± 0.021 | 0.162 ± 0.0043 | 0.261 ± 0.11 | 0.29 ± 0.013 | 0.212 ± 0.0063 | 0.249 ± 0.019 | 0.468 ± 0.035 | 0.414 ± 0.014 | 0.336 ± 0.014
OC(CCN1CCCCC1)(c1ccccc1)c1ccccc1 [Pridinol methanesulfonate salt] | 0.226 ± 0.0064 | 0.299 ± 0.011 | 0.28 ± 0.012 | 0.193 ± 0.0055 | 0.177 ± 0.0082 | 0.151 ± 0.0016 | 0.468 ± 0.015 | 0.466 ± 0.027 | 0.194 ± 0.02 | 0.262 ± 0.035 | 0.469 ± 0.027 | 0.397 ± 0.032 | 0.352 ± 0.011
O=C(N[C@H](CO)[C@H](O)c1ccc([N+](=O)[O-])cc1)C(Cl)Cl [Chloramphenicol] | 0.0406 ± 0.00026 | 0.03953 ± 0.00031 | 0.0391 ± 0.00017 | 0.0408 ± 0.00053 | 0.03907 ± 0.00015 | 0.0407 ± 0.00064 | 0.0519 ± 0.00067 | 0.0522 ± 0.0019 | 0.0496 ± 0.00061 | 0.0578 ± 0.015 | 0.05047 ± 0.0005 | 0.0561 ± 0.0036 | 0.0533 ± 0.003
Cc1cc(-n2c(=O)[nH]c(=O)n(C)c2=O)ccc1Oc1ccc(SC(F)(F)F)cc1 [Toltrazuril] | 0.0494 ± 0.013 | 0.0602 ± 0.032 | 0.0431 ± 0.006 | 0.0449 ± 0.0059 | 0.0576 ± 0.031 | 0.0455 ± 0.0035 | 0.0752 ± 0.012 | 0.203 ± 0.057 | 0.227 ± 0.017 | 0.254 ± 0.016 | 0.137 ± 0.043 | 0.0828 ± 0.028 | 0.0543 ± 0.0016
Nc1c2ccccc2nc2ccccc12 [Aminacrine] | 0.0412 ± 0.0015 | 0.0397 ± 0.00091 | 0.0408 ± 0.0025 | 0.043 ± 0.0015 | 0.0398 ± 0.0011 | 0.0406 ± 0.00096 | 0.0581 ± 0.016 | 0.0513 ± 0.004 | 0.0484 ± 0.00044 | 0.0506 ± 0.005 | 0.0507 ± 0.00067 | 0.15 ± 0.062 | 0.0885 ± 0.027
CCN(CC)CCCC(C)Nc1ccnc2cc(Cl)ccc12 (stereo unspecified) [Chloroquine diphosphate] | 0.236 ± 0.0047 | 0.338 ± 0.0096 | 0.2486 ± 0.0011 | 0.235 ± 0.025 | 0.176 ± 0.0044 | 0.163 ± 0.0047 | 0.253 ± 0.047 | 0.246 ± 0.029 | 0.201 ± 0.026 | 0.226 ± 0.047 | 0.549 ± 0.065 | 0.412 ± 0.014 | 0.328 ± 0.02
OCCN1CCN(CCCN2c3ccccc3C=Cc3ccccc32)CC1 [Opipramol dihydrochloride] | 0.142 ± 0.003 | 0.271 ± 0.023 | 0.245 ± 0.0065 | 0.179 ± 0.0079 | 0.0873 ± 0.0083 | 0.137 ± 0.003 | 0.16 ± 0.019 | 0.276 ± 0.024 | 0.199 ± 0.027 | 0.218 ± 0.04 | 0.464 ± 0.013 | 0.407 ± 0.006 | 0.298 ± 0.0042
CC[N+](C)(CC)CCOC(=O)C1c2ccccc2Oc2ccccc21 [Methantheline bromide] | 0.192 ± 0.0029 | 0.269 ± 0.011 | 0.287 ± 0.0031 | 0.18 ± 0.015 | 0.193 ± 0.025 | 0.135 ± 0.007 | 0.223 ± 0.043 | 0.344 ± 0.044 | 0.173 ± 0.018 | 0.222 ± 0.018 | 0.592 ± 0.017 | 0.4172 ± 0.0035 | 0.336 ± 0.013
Cc1ccnc2c1NC(=O)c1cccnc1N2C1CC1 [Nevirapine] | 0.233 ± 0.0085 | 0.29 ± 0.0079 | 0.254 ± 0.0046 | 0.212 ± 0.0063 | 0.203 ± 0.0086 | 0.14 ± 0.0044 | 0.399 ± 0.051 | 0.391 ± 0.053 | 0.209 ± 0.012 | 0.243 ± 0.0097 | 0.507 ± 0.057 | 0.402 ± 0.014 | 0.343 ± 0.011
COc1ccccc1OCC(O)CN1CCN(CC(=O)Nc2c(C)cccc2C)CC1 (stereo unspecified) [Ranolazine] | 0.207 ± 0.0059 | 0.309 ± 0.036 | 0.285 ± 0.0092 | 0.155 ± 0.012 | 0.178 ± 0.0088 | 0.135 ± 0.0073 | 0.171 ± 0.014 | 0.342 ± 0.085 | 0.174 ± 0.023 | 0.226 ± 0.021 | 0.471 ± 0.068 | 0.4233 ± 0.0032 | 0.301 ± 0.014
CC(CN(C)C)CN1c2ccccc2Sc2ccccc21 (stereo unspecified) [Trimeprazine tartrate] | 0.184 ± 0.019 | 0.221 ± 0.019 | 0.255 ± 0.0092 | 0.189 ± 0.012 | 0.129 ± 0.0014 | 0.168 ± 0.0079 | 0.175 ± 0.028 | 0.323 ± 0.07 | 0.192 ± 0.0094 | 0.231 ± 0.019 | 0.526 ± 0.013 | 0.392 ± 0.0092 | 0.298 ± 0.018
O=C(Nc1cccc2c(=O)cc(-c3nnn[nH]3)oc12)c1ccc(OCCCCc2ccccc2)cc1 [Pranlukast] | 0.23 ± 0.0033 | 0.238 ± 0.0077 | 0.196 ± 0.0094 | 0.227 ± 0.0058 | 0.144 ± 0.0097 | 0.178 ± 0.0095 | 0.236 ± 0.0051 | 0.238 ± 0.014 | 0.158 ± 0.014 | 0.195 ± 0.015 | 0.46 ± 0.0055 | 0.424 ± 0.0063 | 0.308 ± 0.013
CN(Cc1ccc(C(C)(C)C)cc1)Cc1cccc2ccccc12 [Butenafine Hydrochloride] | 0.182 ± 0.0021 | 0.177 ± 0.0088 | 0.2 ± 0.0095 | 0.147 ± 0.0047 | 0.0789 ± 0.0012 | 0.116 ± 0.0035 | 0.204 ± 0.012 | 0.182 ± 0.019 | 0.15 ± 0.019 | 0.169 ± 0.02 | 0.399 ± 0.012 | 0.312 ± 0.013 | 0.11 ± 0.0097
CN1CCCN=C1/C=C/c1cccs1 [Pyrantel tartrate] | 0.235 ± 0.0042 | 0.278 ± 0.0075 | 0.268 ± 0.0081 | 0.191 ± 0.015 | 0.187 ± 0.00096 | 0.148 ± 0.0055 | 0.347 ± 0.032 | 0.416 ± 0.039 | 0.197 ± 0.0092 | 0.249 ± 0.046 | 0.458 ± 0.043 | 0.409 ± 0.0096 | 0.3434 ± 0.0026
CCN1CCN(c2cc3c(cc2F)c(=O)c(C(=O)O)cn3C2CC2)CC1 [Enrofloxacin] | 0.04133 ± 0.00021 | 0.0446 ± 0.0089 | 0.0393 ± 0.00035 | 0.0406 ± 0.0012 | 0.0391 ± 0.0002 | 0.0419 ± 0.0033 | 0.0465 ± 0.0016 | 0.0466 ± 0.0016 | 0.0496 ± 0.00083 | 0.0487 ± 0.0006 | 0.0543 ± 0.0025 | 0.05387 ± 0.00035 | 0.0522 ± 0.001
CN1CCN(CCCN2c3ccccc3Sc3ccc(C(F)(F)F)cc32)CC1 [Trifluoperazine dihydrochloride] | 0.0402 | 0.03983 ± 0.00032 | 0.03903 ± 0.00012 | 0.04003 ± 5.8e-05 | 0.03933 ± 5.8e-05 | 0.0403 ± 0.0001 | 0.0513 ± 0.00026 | 0.054 ± 0.0007 | 0.04873 ± 0.00025 | 0.171 ± 0.11 | 0.04767 ± 0.00035 | 0.26 ± 0.19 | 0.0509 ± 0.00026

— the supplement of paper PMC9262897, “Low-cost anti-mycobacterial drug discovery using engineered E. coli” (Nature Communications, 2022)
